# Source: PubChem BioAssay AID1159580 (chemical genetic matrix, 2015)
# Out of some 5,500 compounds screened, about 2,000 (36%) were called active. Roughly 18% stayed inconclusive and do not appear here. Some of the results follow. Values without a mark were called inactive. Rule as the data show it: active = normalized growth mostly below about 0.91 (no sharp cut-off); inconclusive = no clear call, values can overlap the other calls; inactive = mostly above about 0.92.
# Assay: chemical genetic growth profiling, strain panel (AID 1159580);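 also: tested at 20 µM; growth read once vehicle control cultures reached saturation at 30 °C; 1 = growth at the plate median or of vehicle wells; lower values mean less growth of the strain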
# Details: growth OD
smiles,measurement,setting,value
CC(C)=CCc1c(O)cc2occ(-c3ccc4c(c3)OCO4)c(=O)c2c1O,normalized growth,"S. cerevisiae deletion strains, locus YJR066W, strain TOR1, stronger effect = lower value",0.832
same,normalized growth,"S. cerevisiae deletion strains, locus YJR075W, strain HOC1, stronger effect = lower value",0.994
same,normalized growth,"S. cerevisiae deletion strains, locus YKL068W, stronger effect = lower value",1.01
same,normalized growth,"S. cerevisiae deletion strains, locus YKL085W, strain MDH1 (second series), stronger effect = lower value",1
same,normalized growth,"S. cerevisiae deletion strains, locus YKL085W, strain MDH1, stronger effect = lower value",1
same,normalized growth,"S. cerevisiae deletion strains, locus YKL160W, strain elf1, stronger effect = lower value",0.934
same,normalized growth,"S. cerevisiae deletion strains, locus YKL190W, strain CNB1, stronger effect = lower value",1.01
same,normalized growth,"S. cerevisiae deletion strains, locus YKR001C, strain vps1, stronger effect = lower value",1.03
same,normalized growth,"S. cerevisiae deletion strains, locus YKR026C, strain gcn3, stronger effect = lower value",0.992
same,normalized growth,"S. cerevisiae deletion strains, locus YKR091W, strain srl3, stronger effect = lower value",1
same,normalized growth,"S. cerevisiae deletion strains, locus YLL001W, strain dnm1, stronger effect = lower value",0.81 (active)
same,normalized growth,"S. cerevisiae deletion strains, locus YLL026W, stronger effect = lower value",0.984
same,normalized growth,"S. cerevisiae deletion strains, locus YLL041C, strain sdh2, stronger effect = lower value",0.991
same,normalized growth,"S. cerevisiae deletion strains, locus YLR027C, strain aat2, stronger effect = lower value",0.918 (active)
same,normalized growth,"S. cerevisiae deletion strains, locus YLR039C, strain RIC1, stronger effect = lower value",1.06
same,normalized growth,"S. cerevisiae deletion strains, locus YLR058C, strain SHM2, stronger effect = lower value",1.02
same,normalized growth,"S. cerevisiae deletion strains, locus YLR102C, strain apc9, stronger effect = lower value",1.03
same,normalized growth,"S. cerevisiae deletion strains, locus YLR113W, strain HOG1, stronger effect = lower value",0.75 (active)
same,normalized growth,"S. cerevisiae deletion strains, locus YLR221C, strain rsa3, stronger effect = lower value",0.865 (active)
same,normalized growth,"S. cerevisiae deletion strains, locus YLR258W, strain gsy2, stronger effect = lower value",0.919
same,normalized growth,"S. cerevisiae deletion strains, locus YLR262C, strain YPT6 (second series), stronger effect = lower value",0.911
same,normalized growth,"S. cerevisiae deletion strains, locus YLR262C, strain YPT6, stronger effect = lower value",1.06
same,normalized growth,"S. cerevisiae deletion strains, locus YLR268W, strain sec22, stronger effect = lower value",1
same,normalized growth,"S. cerevisiae deletion strains, locus YLR320W, strain mms22, stronger effect = lower value",0.929
same,normalized growth,"S. cerevisiae deletion strains, locus YLR330W, strain CHS5, stronger effect = lower value",1.01
same,normalized growth,"S. cerevisiae deletion strains, locus YLR342W, strain FKS1 (second series), stronger effect = lower value",0.996
same,normalized growth,"S. cerevisiae deletion strains, locus YLR342W, strain FKS1, stronger effect = lower value",0.952
same,normalized growth,"S. cerevisiae deletion strains, locus YLR357W, strain rsc2, stronger effect = lower value",0.948
same,normalized growth,"S. cerevisiae deletion strains, locus YLR370C, strain arc18, stronger effect = lower value",0.992
same,normalized growth,"S. cerevisiae deletion strains, locus YLR371W, strain rom2, stronger effect = lower value",1.04
same,normalized growth,"S. cerevisiae deletion strains, locus YLR384C, strain iki3, stronger effect = lower value",0.992
same,normalized growth,"S. cerevisiae deletion strains, locus YLR418C, strain cdc73, stronger effect = lower value",1.01
same,normalized growth,"S. cerevisiae deletion strains, locus YML016C, strain PPZ1, stronger effect = lower value",1.01
same,normalized growth,"S. cerevisiae deletion strains, locus YML032C, strain rad52, stronger effect = lower value",1.02
same,normalized growth,"S. cerevisiae deletion strains, locus YML120C, strain ndi1, stronger effect = lower value",0.895 (active)
same,normalized growth,"S. cerevisiae deletion strains, locus YML124C, strain tub3, stronger effect = lower value",1.02
same,normalized growth,"S. cerevisiae deletion strains, locus YMR058W, strain fet3, stronger effect = lower value",0.828 (active)
same,normalized growth,"S. cerevisiae deletion strains, locus YMR078C, strain ctf18, stronger effect = lower value",1.03
same,normalized growth,"S. cerevisiae deletion strains, locus YMR125W, strain sto1, stronger effect = lower value",0.957
same,normalized growth,"S. cerevisiae deletion strains, locus YMR129W, stronger effect = lower value",0.982
same,normalized growth,"S. cerevisiae deletion strains, locus YMR205C, strain PFK2, stronger effect = lower value",0.96
same,normalized growth,"S. cerevisiae deletion strains, locus YMR223W, strain ubp8, stronger effect = lower value",1.02
same,normalized growth,"S. cerevisiae deletion strains, locus YMR231W, strain pep5, stronger effect = lower value",0.993
same,normalized growth,"S. cerevisiae deletion strains, locus YMR263W, strain SAP30, stronger effect = lower value",1
same,normalized growth,"S. cerevisiae deletion strains, locus YMR307W, strain GAS1, stronger effect = lower value",1
same,normalized growth,"S. cerevisiae deletion strains, locus YNL067W, strain RPL9B, stronger effect = lower value",1
same,normalized growth,"S. cerevisiae deletion strains, locus YNL071W, strain lat1, stronger effect = lower value",0.949
same,normalized growth,"S. cerevisiae deletion strains, locus YNL128W, strain TEP1, stronger effect = lower value",1.02
same,normalized growth,"S. cerevisiae deletion strains, locus YNL153C, strain GIM3, stronger effect = lower value",1
same,normalized growth,"S. cerevisiae deletion strains, locus YNL183C, strain NPR1, stronger effect = lower value",0.839
same,normalized growth,"S. cerevisiae deletion strains, locus YNL209W, strain ssb2, stronger effect = lower value",0.937
same,normalized growth,"S. cerevisiae deletion strains, locus YNL233W, strain BNI4, stronger effect = lower value",0.971
same,normalized growth,"S. cerevisiae deletion strains, locus YNL248C, strain rpa49, stronger effect = lower value",0.962
same,normalized growth,"S. cerevisiae deletion strains, locus YNL250W, strain rad50, stronger effect = lower value",1.04
same,normalized growth,"S. cerevisiae deletion strains, locus YNL271C, strain bni1, stronger effect = lower value",1.03
same,normalized growth,"S. cerevisiae deletion strains, locus YNL298W, strain CLA4, stronger effect = lower value",1.05
same,normalized growth,"S. cerevisiae deletion strains, locus YNL307C, strain MCK1, stronger effect = lower value",1.02
same,normalized growth,"S. cerevisiae deletion strains, locus YNL322C, strain KRE1 (second series), stronger effect = lower value",0.998
same,normalized growth,"S. cerevisiae deletion strains, locus YNL322C, strain KRE1, stronger effect = lower value",1.01
same,normalized growth,"S. cerevisiae deletion strains, locus YNR049C, strain mso1, stronger effect = lower value",0.982
same,normalized growth,"S. cerevisiae deletion strains, locus YNR052C, strain pop2, stronger effect = lower value",1.03
same,normalized growth,"S. cerevisiae deletion strains, locus YOL006C, strain TOP1, stronger effect = lower value",1.05
same,normalized growth,"S. cerevisiae deletion strains, locus YOL012C, strain htz1",0.966
same,normalized growth,"S. cerevisiae deletion strains, locus YOL147C, strain pex11, stronger effect = lower value",1.03
same,normalized growth,"S. cerevisiae deletion strains, locus YOR001W, strain rrp6, stronger effect = lower value",0.857 (active)
same,normalized growth,"S. cerevisiae deletion strains, locus YOR061W, strain CKA2, stronger effect = lower value",1.01
same,normalized growth,"S. cerevisiae deletion strains, locus YOR069W, strain VPS5, stronger effect = lower value",1.01
same,normalized growth,"S. cerevisiae deletion strains, locus YOR070C, strain gyp1, stronger effect = lower value",0.954
same,normalized growth,"S. cerevisiae deletion strains, locus YOR080W, strain dia2, stronger effect = lower value",0.925
same,normalized growth,"S. cerevisiae deletion strains, locus YOR083W, strain WHI5, stronger effect = lower value",0.925
same,normalized growth,"S. cerevisiae deletion strains, locus YOR106W, strain vam3, stronger effect = lower value",0.899
same,normalized growth,"S. cerevisiae deletion strains, locus YOR136W, strain idh2, stronger effect = lower value",1.03
same,normalized growth,"S. cerevisiae deletion strains, locus YOR144C, strain elg1, stronger effect = lower value",1.02
same,normalized growth,"S. cerevisiae deletion strains, locus YOR184W, strain ser1, stronger effect = lower value",1.05
same,normalized growth,"S. cerevisiae deletion strains, locus YOR231W, strain MKK1, stronger effect = lower value",0.816 (active)
same,normalized growth,"S. cerevisiae deletion strains, locus YOR265W, strain rbl2, stronger effect = lower value",0.968
same,normalized growth,"S. cerevisiae deletion strains, locus YOR270C, strain vph1, stronger effect = lower value",0.729 (active)
same,normalized growth,"S. cerevisiae deletion strains, locus YOR290C, strain snf2, stronger effect = lower value",0.916
same,normalized growth,"S. cerevisiae deletion strains, locus YOR316C, strain cot1, stronger effect = lower value",1.02
same,normalized growth,"S. cerevisiae deletion strains, locus YPL051W, strain arl3, stronger effect = lower value",0.877 (active)
same,normalized growth,"S. cerevisiae deletion strains, locus YPL055C, strain LGE1, stronger effect = lower value",0.993
same,normalized growth,"S. cerevisiae deletion strains, locus YPL078C, strain atp4, stronger effect = lower value",0.918
same,normalized growth,"S. cerevisiae deletion strains, locus YPL106C, strain sse1, stronger effect = lower value",0.915
same,normalized growth,"S. cerevisiae deletion strains, locus YPL240C, strain hsp82, stronger effect = lower value",0.974
same,normalized growth,"S. cerevisiae deletion strains, locus YPL241C, strain CIN2, stronger effect = lower value",1.01
same,normalized growth,"S. cerevisiae deletion strains, locus YPL256C, strain CLN2, stronger effect = lower value",0.808 (active)
same,normalized growth,"S. cerevisiae deletion strains, locus YPR119W, strain clb2, stronger effect = lower value",1.02
same,normalized growth,"S. cerevisiae deletion strains, locus YPR141C, strain kar3, stronger effect = lower value",1.03
same,normalized growth,"S. cerevisiae deletion strains, locus YPR163C, strain tif3, stronger effect = lower value",1.02
same,normalized growth,"S. cerevisiae deletion strains, locus YPR167C, strain met16, stronger effect = lower value",1.03
same,normalized growth,"S. cerevisiae deletion strains, strain wtn01, stronger effect = lower value",1.02
same,normalized growth,"S. cerevisiae strains, strain wild type, stronger effect = lower value",1
